Six compounds from PubChem BioAssay can be followed below.

The structures appear in SMILES notation. Active and inactive are the calls of the source.

For assay [1], the system named is Plasmodium falciparum Sir2 (PF13_0152, Sir2A). In words: pfSir2 binders on small-molecule microarrays, primary screen, biochemical, small-molecule microarray, 635 nm fluorescence (AID 1098).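 Further: score merges spot fluorescence intensity with its signal-to-noise ratio.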 The following applies: small-molecule microarray binding, fluorescence 635 nm; higher = more signal.
Assay [2] can be described thus: small-molecule microarray binders of probe aDKK1, primary screen, biochemical, biotinylated probe, 635/667 nm fluorescence (AID 1099).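 Further: score merges 667nm spot fluorescence with signal to noise across triplicate slides.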 The following applies: higher = more signal.
Assay [3] in a line: small-molecule microarray binders of probe aCHRDL2, primary screen, biochemical, biotinylated probe, 635/667 nm fluorescence (AID 1100). The following applies: higher = more signal.
A short description of assay [4]: splicing luciferase reporter signal modulators, primary screen, spliceosome inhibition project, cell-based, HEK293, splice +/- reporter (AID 1101).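 Further: HEK293 cells carrying a splicing-competent luciferase reporter gene; test concentration not given here.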 The following applies: luminescence, 24 h, higher = more signal, called active from +8 up or from −8 down. Background: A reporter such as luciferase makes a cellular process visible.
The target in assay [5] is Fibroblast growth factor 10 (Homo sapiens) (UniProt O15520). In words: FGF10 binders on small-molecule microarrays, primary screen, biochemical, small-molecule microarray, 635 nm fluorescence (AID 1102). The following applies: FGF10 binding, fluorescence 635 nm, higher = more signal.
Assay [6] deals with glycogen synthase kinase-3 (GSK3A per assay name; protocol says GSK3B). In words: GSK3 binders on small-molecule microarrays, primary screen, biochemical, small-molecule microarray, 635 nm fluorescence, GSK3A (AID 1103). Further: the record names both GSK3A and GSK3B. The following applies: small-molecule microarray binding, fluorescence 635 nm; higher = more signal.
Assay [7] concerns the target Epidermal growth factor receptor (Homo sapiens) (UniProt P00533). In words: EGFR binders on small-molecule microarrays, primary screen, biochemical, small-molecule microarray, 635 nm fluorescence (AID 1104).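 Further: score merges 667 nm emission intensity with spot signal to noise over triplicate slides.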 The following applies: EGFR binding, higher = more signal.
Assay [8] deals with Follistatin-related protein 3 (Homo sapiens) (UniProt O95633). In words: FSTL3 binders on small-molecule microarrays, primary screen, biochemical, small-molecule microarray, 635 nm fluorescence (AID 1105).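 Further: score merges emission near 667 nm and signal to noise per printed spot across three slides.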 The following applies: FSTL3 binding, higher = more signal.
The target of assay [9] is Dickkopf-related protein 1 (Homo sapiens) (UniProt O94907). In words: DKK1 binders on small-molecule microarrays, primary screen, biochemical, small-molecule microarray, 635 nm fluorescence scan (AID 1106).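 Further: score merges emission near 667 nm with signal to noise over three replicate slides.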 The following applies: DKK1 binding, higher = more signal.
Assay [10] concerns Inhibin beta A chain (activin A). In words: INHBA (activin A) binders on microarrays, primary screen, biochemical, small-molecule microarray, 635 nm fluorescence scan (AID 1107).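 Further: mouse activin A protein probed at 4.33 µg/mL on printed slides; score merges bound-protein fluorescence near 667 nm with spot signal-to-noise.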 The following applies: small-molecule microarray binding, higher = more signal.
The test system of assay [11] is Human papillomavirus type 1a protein E7 (residues 44-93). In words: HPV1a E7 fragment binders on microarrays, primary screen, biochemical, small-molecule microarray, residues 44-93, 635 nm fluorescence (AID 1108).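 Further: E7 fragment applied at 1 µg/mL in TBST for 1 h at 4 C; score combines spot fluorescence with its signal to noise ratio.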 The following applies: small-molecule microarray binding, fluorescence 635 nm; higher = more signal.
A short description of assay [12]: modulators of HCV replicon luciferase signal, primary screen, HCV replication inhibitor project, Huh7 cells, luciferase reporter (AID 1109).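 Further: huh7 hepatoma cells harbouring a luciferase neomycin HCV replicon reporter; luciferase luminescence as measure of HCV replicon replication; test concentration not given here.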 The following applies: 48 h, higher = more signal.
Assay [13] deals with Left-right determination factor 2 (Homo sapiens) (UniProt O00292). In words: LEFTY2 binders on small-molecule microarrays, primary screen, biochemical, small-molecule microarray, 635 nm fluorescence scan (AID 1110). The following applies: LEFTY2 binding, higher = more signal.
For assay [14], the target named is Calmodulin-1 (Homo sapiens) (UniProt P0DP23). In words: CALM1 binders on microarrays, EGTA buffer, profiling panel, biochemical, small-molecule microarray, Cy5-labelled CALM1 (AID 1111).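 Further: labelled calmodulin applied in Tris saline Tween buffer holding calcium plus EGTA and DTT.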 The following applies: Cy5-CALM1 binding fluorescence, higher = more signal.
Assay [15] shares this target. In words: calcium-bound CALM1 binders on microarrays, profiling panel, artefact control for SMM control-protein annotation, biochemical, small-molecule microarray, Cy5-labelled CALM1, plus calcium (AID 1112).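 Further: score merges spot fluorescence with signal to noise from triplicate slides.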 The following applies: Cy5-CALM1 binding fluorescence, higher = more signal.
Assay [16] is described as follows: small-molecule microarray binders of probe aWnt5a, primary screen, biochemical, biotinylated probe, 635/667 nm fluorescence (AID 1113).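 Further: score merges 667 nm fluorescence intensity with signal-to-noise per printed feature.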 The following applies: higher = more signal.
The nature of assay [17]: small-molecule microarray binders of probe aShh, primary screen, biochemical, biotinylated probe, 635/667 nm fluorescence (AID 1114).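 Further: probe is biotin-labelled aShh protein from a stem cell growth factor screen; measures binding of labelled protein to compounds printed on the slide; score merges feature fluorescence at 667 nm with signal-to-noise.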 The following applies: higher = more signal.
A short description of assay [18]: small-molecule microarray binders of probe aNog, primary screen, biochemical, biotinylated probe, 635/667 nm fluorescence (AID 1115).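 Further: probe is biotinylated aNog protein used at 0.15 µg/mL for 1 h at 4 C; z-score combines 667 nm fluorescence of each spot with its signal to noise.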 The following applies: higher = more signal.
The target of assay [19] is Torsin-1A-interacting protein 1 (Homo sapiens) (UniProt Q5JTV8). In words: LAP1 binders from COS7 cell lysate, primary screen, small-molecule microarray, 635/667 nm fluorescence (AID 1116). The following applies: COS7-hLAP1 lysate binding, 635 nm fluorescence, higher = more signal.
Assay [20] addresses Alpha-bungarotoxin (Bungarus multicinctus) (UniProt P60615). In words: alpha-bungarotoxin binders on microarray, profiling panel, artefact control for SMM control protein annotation, biochemical, small-molecule microarray, Alexa647 label, 635/667 nm fluorescence (AID 1117). The following applies: alpha-BTX-A647 binding fluorescence, higher = more signal.

Chain of Torsin-1A-interacting protein 1 (Homo sapiens) (Q5JTV8 whole entry, looked up): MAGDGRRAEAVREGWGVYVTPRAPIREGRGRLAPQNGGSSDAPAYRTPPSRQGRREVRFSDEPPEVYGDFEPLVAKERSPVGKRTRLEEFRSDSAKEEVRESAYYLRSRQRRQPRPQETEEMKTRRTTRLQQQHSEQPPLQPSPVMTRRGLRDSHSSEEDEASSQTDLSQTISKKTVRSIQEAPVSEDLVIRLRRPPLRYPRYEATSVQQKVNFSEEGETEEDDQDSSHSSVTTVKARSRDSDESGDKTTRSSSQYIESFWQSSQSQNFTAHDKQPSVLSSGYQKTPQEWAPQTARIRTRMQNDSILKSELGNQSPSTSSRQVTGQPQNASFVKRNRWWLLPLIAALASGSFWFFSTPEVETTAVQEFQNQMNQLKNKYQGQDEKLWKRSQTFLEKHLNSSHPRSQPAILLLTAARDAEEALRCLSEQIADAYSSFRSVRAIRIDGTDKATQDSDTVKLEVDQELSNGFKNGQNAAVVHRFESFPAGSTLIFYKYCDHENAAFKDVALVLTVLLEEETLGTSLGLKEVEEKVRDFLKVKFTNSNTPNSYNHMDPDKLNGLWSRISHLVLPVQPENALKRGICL
Chain of Left-right determination factor 2 (Homo sapiens) (O00292 whole entry, looked up): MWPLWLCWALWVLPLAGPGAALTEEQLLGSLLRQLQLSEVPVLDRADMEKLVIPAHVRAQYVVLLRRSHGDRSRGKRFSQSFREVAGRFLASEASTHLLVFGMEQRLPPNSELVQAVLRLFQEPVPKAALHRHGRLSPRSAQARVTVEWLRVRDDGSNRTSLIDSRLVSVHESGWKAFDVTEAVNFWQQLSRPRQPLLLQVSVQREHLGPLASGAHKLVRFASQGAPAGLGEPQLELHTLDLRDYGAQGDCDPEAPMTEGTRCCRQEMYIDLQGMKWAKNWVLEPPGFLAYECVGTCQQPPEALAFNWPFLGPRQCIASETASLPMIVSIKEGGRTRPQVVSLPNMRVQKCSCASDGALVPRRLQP
Chain of Fibroblast growth factor 10 (Homo sapiens) (O15520 whole entry, looked up): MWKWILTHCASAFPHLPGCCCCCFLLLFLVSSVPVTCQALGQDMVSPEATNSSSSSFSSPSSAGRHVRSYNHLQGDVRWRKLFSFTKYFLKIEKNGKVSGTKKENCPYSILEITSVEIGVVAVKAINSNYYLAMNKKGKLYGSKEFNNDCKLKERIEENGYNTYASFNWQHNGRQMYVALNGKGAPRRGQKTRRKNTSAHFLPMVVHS
Chain of Follistatin-related protein 3 (Homo sapiens) (O95633 whole entry, looked up): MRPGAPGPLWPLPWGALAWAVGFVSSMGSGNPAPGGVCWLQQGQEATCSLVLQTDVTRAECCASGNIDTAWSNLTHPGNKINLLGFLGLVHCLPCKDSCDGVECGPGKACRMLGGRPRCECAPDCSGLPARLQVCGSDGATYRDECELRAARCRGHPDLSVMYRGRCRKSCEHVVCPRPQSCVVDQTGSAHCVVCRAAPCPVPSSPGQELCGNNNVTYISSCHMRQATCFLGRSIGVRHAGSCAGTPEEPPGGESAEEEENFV
Chain of Alpha-bungarotoxin (Bungarus multicinctus) (P60615 whole entry, looked up): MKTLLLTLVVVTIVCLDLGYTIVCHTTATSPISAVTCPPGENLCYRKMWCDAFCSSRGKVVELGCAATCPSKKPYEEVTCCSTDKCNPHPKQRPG
Chain of Epidermal growth factor receptor (Homo sapiens) (P00533 whole entry, looked up): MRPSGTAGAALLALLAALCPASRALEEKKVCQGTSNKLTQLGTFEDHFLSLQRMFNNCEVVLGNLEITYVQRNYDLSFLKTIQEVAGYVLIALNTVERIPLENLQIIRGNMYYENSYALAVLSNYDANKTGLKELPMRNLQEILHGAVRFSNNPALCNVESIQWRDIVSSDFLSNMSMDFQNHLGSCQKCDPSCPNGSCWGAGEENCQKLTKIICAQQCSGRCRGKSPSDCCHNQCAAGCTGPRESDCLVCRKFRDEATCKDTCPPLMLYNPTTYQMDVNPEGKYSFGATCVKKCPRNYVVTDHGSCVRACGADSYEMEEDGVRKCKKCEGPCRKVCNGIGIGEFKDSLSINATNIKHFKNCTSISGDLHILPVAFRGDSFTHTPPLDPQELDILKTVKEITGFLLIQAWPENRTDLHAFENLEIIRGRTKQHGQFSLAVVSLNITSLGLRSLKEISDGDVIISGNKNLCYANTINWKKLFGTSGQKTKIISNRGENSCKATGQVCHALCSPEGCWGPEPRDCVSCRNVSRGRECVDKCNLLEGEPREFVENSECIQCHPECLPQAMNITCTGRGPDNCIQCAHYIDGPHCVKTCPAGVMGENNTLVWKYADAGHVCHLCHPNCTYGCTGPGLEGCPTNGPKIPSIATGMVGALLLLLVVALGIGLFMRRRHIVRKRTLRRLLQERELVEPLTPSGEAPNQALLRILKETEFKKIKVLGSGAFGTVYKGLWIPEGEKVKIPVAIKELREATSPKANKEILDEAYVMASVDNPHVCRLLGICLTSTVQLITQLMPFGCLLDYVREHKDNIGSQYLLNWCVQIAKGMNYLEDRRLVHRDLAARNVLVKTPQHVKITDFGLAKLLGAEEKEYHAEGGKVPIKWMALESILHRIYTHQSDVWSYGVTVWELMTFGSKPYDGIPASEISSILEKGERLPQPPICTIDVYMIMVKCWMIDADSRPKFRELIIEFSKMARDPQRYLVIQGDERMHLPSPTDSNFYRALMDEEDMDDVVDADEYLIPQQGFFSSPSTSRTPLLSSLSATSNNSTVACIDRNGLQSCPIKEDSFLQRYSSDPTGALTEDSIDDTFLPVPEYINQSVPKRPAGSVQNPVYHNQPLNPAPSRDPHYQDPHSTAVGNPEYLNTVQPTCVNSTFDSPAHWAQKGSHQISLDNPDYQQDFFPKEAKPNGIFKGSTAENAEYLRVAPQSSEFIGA
Chain of Dickkopf-related protein 1 (Homo sapiens) (O94907 whole entry, looked up): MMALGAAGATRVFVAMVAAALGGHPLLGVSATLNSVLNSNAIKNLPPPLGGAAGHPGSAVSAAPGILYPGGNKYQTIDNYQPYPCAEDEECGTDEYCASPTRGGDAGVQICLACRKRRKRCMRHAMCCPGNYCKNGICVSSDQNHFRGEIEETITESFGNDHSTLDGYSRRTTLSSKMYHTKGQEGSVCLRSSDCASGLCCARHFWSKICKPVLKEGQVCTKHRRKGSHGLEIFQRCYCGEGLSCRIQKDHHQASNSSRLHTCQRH

In the case of `CC(CO)N1C(=O)[C@@H]2[C@H]3C(=O)OCC=C[C@H]3OC23C=CCN(c2ccc4ccccc4c2)C(=O)[C@@H]13` (stereo not given in full), the composite z-score in [1] was -0.893; in assay [2] it was -0.0682; in assay [3], 0.725; in [5], -0.916; in assay [6], -1.56; in [7] it was -1.64. Moreover, the composite z-score in [8] is -1.66; in [9], -1.83; in [10], -1.18; in assay [11], -1.55; in assay [13] it was -2.64; in assay [14] it was -0.505. For the same compound, the composite z-score in [15] is 0.0117; in assay [16], -0.174; in [17], -0.0035; in assay [18], 0.474; in assay [19], -1.14; in assay [20] it was -0.674. The values for the z-score in assay [4] and in assay [12] were 0.445 (inactive) and -0.418, respectively.

With `COC(=O)[C@@]1(Cc2ccc(F)cc2)[C@@H]2C(=CC(=O)[C@H]2CC(=O)C(=O)N2CCCC2)CN1C(=O)c1ccccc1`, the composite z-score is 0.9 in assay [1]; 1.72 in assay [2]; 0.978 in [3]; 1.48 in [5]; 0.573 in [6]; 1.36 in assay [7]. The composite z-score in assay [8] was 1.39; in assay [9], 0.467; in assay [10] it was 1.19; in [11], 1.47; in assay [13] it was 0.643; in assay [14], 1.38. Moreover, the composite z-score in assay [15] was -0.24; in [16], 0.625; in [17], 0.761; in assay [18], 2.06; in assay [19] it was 1.25; in assay [20], 0.683. For the same compound, the results for the z-score in assay [4] and in [12] were -4.12 (inactive) and -2.78, respectively.

As to `COc1ccc(C(=O)Nc2ccc(CN3C(=O)[C@]4(O[C@H](CC(=O)N(CCO)Cc5ccccc5)[C@@H]([Si](C)(C)c5ccc(OC)cc5)[C@@H]4C)c4ccccc43)cc2)cc1`, the composite z-score in assay [1] was 1.11; in assay [2] it was -0.0522; in assay [3] it was -0.338; in assay [5], 1.34; in assay [6] it was 0.956; in assay [7], 0.918. Moreover, the composite z-score is 1.34 in [8]; 1.1 in assay [9]; 0.842 in assay [10]; 1.37 in assay [11]; 0.803 in assay [13]; -0.0162 in [14]. The composite z-score in assay [15] is -0.46; in assay [16] it was 0.0354; in assay [17], 0.108; in assay [18], 0.0326; in assay [19], 0.811; in assay [20], 0.543. The z-score in assay [4] is -1.88 (inactive); in assay [12] it was -3.71.

With `CC[C@@H](O[Si](C#C[Si](C(C)C)(C(C)C)C(C)C)(C(C)C)C(C)C)c1cn([C@H](CO)Cc2ccccc2)nn1`, the composite z-score in [1] was 0.954; in assay [2] it was -0.331; in assay [3], -0.592; in assay [5], 0.675; in assay [6], 0.566; in [7], 0.236. Besides, the composite z-score in [8] is 0.675; in assay [9], 0.39; in assay [10], -0.092; in [11] it was 1.02; in assay [13], 0.498; in [14] it was 0.229. Besides, the composite z-score was -0.24 in [15]; -0.148 in assay [16]; -0.0769 in assay [17]; 0.184 in [18]; 0.739 in assay [19]; 0.167 in assay [20]. Further, the z-score in assay [4] is 0.131 (inactive); in [12], -0.126.

With `CC1C2C(CCCO)=CC(C3C(=O)N(C(N)=O)C(=O)C23)N1Cc1cccc(OC(F)(F)F)c1` (stereo not given), the composite z-score in assay [1] was 0.174; in assay [2], -0.0132; in [3], -0.311; in [5] it was 0.646; in assay [6], 0.719; in assay [7], 0.177. The composite z-score in assay [8] is 0.101; in [9], -0.26; in [10] it was -0.055; in assay [11], 0.0396; in assay [13], 0.246; in assay [14] it was 0.366. For the same compound, the composite z-score was 0.41 in assay [15]; -0.096 in assay [16]; 0.13 in assay [17]; 0.528 in assay [18]; 1.26 in assay [19]; 1.32 in assay [20]. Moreover, the z-score is -0.586 (inactive) in assay [4] and -1.07 in assay [12].

For `C=C(COC)C(=O)CC[C@@H](OC(=O)c1ccccc1-c1ccccc1C(=O)O)c1ccccc1OCCO`, the composite z-score in assay [1] was 0.664; in assay [2], -0.0934; in assay [3], 0.0182; in [5] it was 1.65; in assay [6], 0.293; in [7] it was -0.0099. For the same compound, the composite z-score in [8] is 0.474; in [9], 0.902; in assay [10], 1.34; in assay [11], 0.933; in assay [13] it was 0.585; in [14], -0.537. Besides, the composite z-score in [15] was -1.2; in assay [16] it was -0.232; in assay [17], -0.17; in assay [18], 0.153; in [19], 3.7; in [20], -0.217. Also, the figures for the z-score in assay [4] and in assay [12] were -0.14 (inactive) and -1.91, respectively.
